According to the supplement of paper PMC6555819:

What was measured:
Assay in all cases: PBM binding z-score (relative to random genomic background probes); higher = stronger binding; sequences stand for … in GC…GCGATTGACAGCGTAGAATGAAGG
[1] = test system: RARb homodimer (NR concentration 270 nM)
How it was run: (§1)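 Ligand-free nuclear receptor dimers were applied to custom Agilent 4×180K protein-binding microarrays whose double-stranded probes carried direct-repeat seeds, single-nucleotide variants, half-site ablations and random human genomic background sequences in 34-nt variable regions. Incubation lasted 1 h. Binding z-scores were computed against the random background probes from regression-normalized fluorescence.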

[2] = test system: RARg:RXRa (NR concentration 270 nM, RXRa partner concentration 90 nM)
How it was run: as §1

[3] = test system: RARg homodimer (NR concentration 270 nM)
How it was run: as §1

[4] = test system: RXRa DBDmut IVT, anti-RXR (DBD mutation: RXRa K156A/R161A, NR concentration 90 nM)
How it was run: as §1

[5] = test system: RXRa homodimer (NR concentration 180 nM)
How it was run: as §1

[6] = test system: THRa:RXRa (NR concentration 90 nM, RXRa partner concentration 90 nM)
How it was run: as §1

[7] = test system: THRa homodimer (NR concentration 90 nM)
How it was run: as §1

[8] = test system: VDR homodimer (NR concentration 270 nM)
How it was run: as §1

Sequence	PBM binding z-score [1]	PBM binding z-score [2]	PBM binding z-score [3]	PBM binding z-score [4]	PBM binding z-score [5]	PBM binding z-score [6]	PBM binding z-score [7]	PBM binding z-score [8]
AGAATGAGGTTAAGAGCAGGGAAACAGAATACAT	0.878	2	1.27	0.729	2.46	2.19	0.347	0.0105
CGAACTAGGTGAAGGACAGTGAATCTCCGCACGC	0.454	0.04	0.23	-0.281	0.265	0.232	-0.201	-0.373
CGAACTAGTTCATCCAGGACAGTGAATACATTGA	0.846	1.12	1.39	3.28	0.593	2.23	1.07	3.24
TCATATAGGTAAATGCTAGGTGAAAGCCCGATCT	0.272	0.503	0.325	1.5	0.914	1.29	0.116	-0.161
TAGCCTAGGTCAGTGGGCCAGTATAGTACGCATC	2.1	2.45	3.58	-0.571	1.03	1.29	-0.197	-0.446
GCTATTAGTTGAAAGGGCAACCGAATGATTCTCG	2.09	1.26	1.37	0.972	1.21	0.664	-0.209	0.624
AATACAGGGTCACTCGGCCAGAGTAGGTACGAAT	3.24	5.28	5.06	3.27	5.63	3.4	0.907	2.84
CCTACTGGGCTAAGGTCATTGATCAGTCAAAGCA	3.59	4.14	3.51	1.83	4.07	3.95	4.04	2.94
CCTCGGAGTACAACAGGAGGTCAGAGCTGCCAGA	2.99	3.01	2.39	1.27	1.86	2.16	0.436	1.47
TCGGACAGGTGAAGGTAACTCAGGTACGCAGTCG	1.08	0.664	1.17	0.768	0.653	1.33	0.486	0.395
ACTATTAGTTGAAACGAGGGCAACCGATAGGTTG	1.25	1.01	1.11	0.84	0.792	3.41	0.358	1.1
CCTATTAGTTGACCATAAGGGTAACCGAAGCTCG	1.5	1.01	0.877	0.493	0.639	1.3	1.19	1.2
CTACCAAGGTGAAAAAGGTCGTTGATTACTATTC	2.39	2.01	1.33	1.01	2.21	2.42	0.518	1.4
TCGAGTAGGTGACCAATGGGGCATTCAGCTTTCT	0.62	0.353	0.0885	-0.0137	0.185	-0.147	-0.979	-0.776
TGACAAAGTTCAAAGGTAACGTAAGTATCCACAC	3.83	6.01	5.91	4.38	6.68	3.36	-0.0359	4.23
CCTGCTAGGTCATGGTAAGCTAATCTACAGTATG	2.79	3.8	4.48	1.84	2.62	2.98	1.22	-0.214
TAGCCTAGGTCAGATCAGGCCAGTATACGCTATA	2.07	2.81	3.44	-0.202	1.41	4.36	0.219	-0.305
CGTCCAAGGTGAAGGTCAGTGAAAGAGACTCGAA	3.4	3.39	3.88	0.585	2.36	2.71	0.956	0.389
CGTACAAGGTCAGAGAGGTCAGTGAATGCCGAGT	5.31	6.28	7.24	3.52	5.95	4.23	2.64	6

Sequence	PBM binding z-score [1]	PBM binding z-score [2]	PBM binding z-score [3]	PBM binding z-score [4]	PBM binding z-score [5]	PBM binding z-score [6]	PBM binding z-score [7]	PBM binding z-score [8]
CCTCGGAGGACAGAAAGTCAGAGCTGTCCGCTTT	-0.167	-0.265	0.0547	-0.146	-0.788	-0.441	-0.747	-0.657
TCATATAGGTAAACAGGTGAAAGACCGTAAGTTA	0.437	0.712	0.452	1.32	1.17	0.539	0.114	0.225
CTACCAAAGTGAACAAGGTCGTTGATTACTATTC	1.32	0.65	0.529	1.69	0.996	1.94	1.24	2.22
TCATATAGGTAAAGGTGAAAGTGGAACGATATGA	1.44	1.71	1.52	0.597	2.41	1.36	-0.306	-0.115
CGAACGAGGGCATGACTTGATAGCAAATGCCGAT	0.668	1.26	1.54	2.16	0.981	1.2	-0.168	0.849
CCGACTGGGGCAAGGTGACCATAACGCACAGCCA	1.11	0.469	0.934	-0.745	0.419	0.718	0.18	-0.459
GCTGCTGGGTCAACTGATGGTCAGCTAAAGCTCG	3.36	5.04	4.22	1.22	3.13	2.41	0.228	-0.125
CCTAGCAGGCCGGGGTCACTCAAGCATTTCGCTT	3.68	4.98	3.6	1.99	6.81	3.89	2.05	3.75
CCTCGGAGGACAGAAGGTCACAGCTGTCCGCTTT	4.26	4.72	4.05	0.581	3.83	3.36	0.632	0.765
GGAAGGAGGGCATTCGAGTTGATAGCATGGCGAT	1.15	0.897	1.34	1.47	0.679	2.83	0.445	2.01
CCTACTGGGCCATCAGGTCATTGGTATCAACGTT	2.99	1.93	1.66	0.149	0.958	3.33	3.05	1.64
TCATATAGGTAAATGCTAGGTGAACGTCCGATCT	0.575	0.645	0.417	1.4	0.952	1.56	0.84	0.0802
TGAATGAGGTTATAAGATCTGGGAACGTTGCAAA	0.515	1.04	0.631	0.607	1.61	1.67	0.199	0.194
CAAACTAGGTCACCGGAAGGTCAAGGTCCGCATG	5.77	8.53	7.66	2.03	6.64	4.3	3.53	3.16
CGAACTAAGTCAGAACAGGACAGTGAAGGATGAT	0.68	0.103	0.431	0.106	0.167	1.14	-0.281	-0.107
GATACAGGGTCAGCTAAAGGCCAGAGTATGGAAA	3.61	6.61	5.01	0.751	4.45	3.02	0.329	0.806
CCTTACGGATCACTGACAGGTTATAGCATTTGGA	0.537	0.614	0.579	0.744	0.347	0.372	0.628	0.612
AGTCAACGTTCATCTAGGTAACGTAAGATATGCT	-0.148	0.363	0.744	-0.0413	0.0603	0.649	-0.132	-0.282
GCGACTGGGACATCAGCAGGTTACCATAACTTAA	0.428	-0.00527	0.0107	-0.5	0.176	0.674	0.0254	-0.459

Sequence	PBM binding z-score [1]	PBM binding z-score [2]	PBM binding z-score [3]	PBM binding z-score [4]	PBM binding z-score [5]	PBM binding z-score [6]	PBM binding z-score [7]	PBM binding z-score [8]
CCTATTAGTTGACCATAAGGACAACCGAAGCTCG	1.71	1.36	1.28	0.69	0.852	3.42	3.91	1.1
TCTGCTAGGTCAGTTGTTCAGCTAACGAGCTGCC	2.19	2.19	3.35	0.434	0.641	1.25	0.158	-0.531
AGTTAAAGTTCACTAGGTAACGTAAGATTCAGCT	3.53	4.38	4.95	3.86	3.07	1.92	0.252	3.22
ACTCGGAGGACAAAGGTCAGCGCTACGCCAGTGA	4.95	6.38	5.4	1.36	5.69	3.54	0.928	1.34
CTACCAAGGAGAACAAGGTCGTTGATTACTATTC	1.14	0.413	0.266	1.2	0.732	1.87	1.05	1.73
ACAGATAGGTGAGTGAAGGTAACTCAGCTGGACG	0.126	0.246	0.547	-0.347	0.347	1.65	-0.341	-0.149
TCTTGTAGATCAAGCATGTTAAGAAAGCCTGAGT	-0.365	-0.147	-0.0954	0.943	0.122	-0.0977	-0.856	0.128
TCTGGCAGGCCAGAGGGTCACTCAAGAGGTACGG	2.63	2.81	1.94	-0.443	2.6	1.62	-0.676	0.353
GGAACGAGGGCAAGTTGACAGCAGAGTTTGATGG	1.76	1.71	2.41	2.46	1.16	1.17	-0.0541	1.42
ACTATTAGTTGAGACGACGGCAACCGATAGGTTG	-0.491	0.00753	0.223	-0.0527	0.0138	-0.529	-0.596	-0.117
AGGCAAAGTTCAGGACGAGGTAACGTAAAGCACG	3.36	4.68	5.16	2.98	3.23	3.87	1.95	2.35
TCTTGTAGATCAGCAGGTTATGAAAGCTGGCCAA	-0.0555	-0.168	-0.428	0.64	0.311	0.276	-0.466	-0.405
TCGAGTAGGTTAGTCGGGGCATTAAGCCAACATA	0.232	0.0892	-0.106	0.352	-0.0422	1.02	-0.508	0.177
AGAACGAGGGCAATGCGTTGATAGCACGGGTGGC	0.934	1.05	1.65	1.2	0.834	0.775	-0.0819	1.17
TTACGAAGGTGAAGGTCGTTGATCCCTCTGTAGA	1.84	1.38	1.26	0.133	1.93	1.52	0.135	0.942
CAGCCTAGGTCACGGCCAGTATAGGAGGAACGTT	3.53	5.27	5.72	1.1	4.43	3.65	1.98	0.435
AGTAGTTGGTCAGCTGAGGTCACACACAATTCGG	4.45	4.21	4.62	1.36	4.2	4.88	5	3.98
ACAGACAGGTGAGTAAAGGTAACTCAGCTGGACG	0.365	0.666	0.622	-0.605	0.915	1.67	-0.828	-0.485
GCAGACAGGTGAAACTCAGGTAACTCAGGGTGGC	0.42	1.03	0.566	-0.185	0.901	2.7	0.521	-0.73
